# PubChem BioAssay (NCATS)
# A number with no mark means an inactive call. Inconclusive results are not listed. A call without a number means that no potency is given here. The source made the active and inactive calls. Unless noted, the call rests on the fitted dose curve; in most records, active means well fitted curve in the direction sought with a large enough effect; inconclusive means small, poorly fitted or top-dose-only effect, or another doubt; inactive means no such curve, though single readings can be large; an effect the other way counts as inactive or inconclusive.
# How the values were obtained:
# [1] = Cell Viability - LYMP2-004 (AID 966); further: nearly all actives have a fitted effect of over 65% in size
# Procedure, shortened: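 Viable-cell number estimated from ATP luminescence (CellTiter-Glo) in 2500 human lymphoblastoid cells/well after 24 hr at 37 C with compound. AC50 fitted to the standard Hill equation.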
# [2] = Cell Viability - LYMP2-009 (AID 968); further: series mostly up to about 92 µM; nearly all actives have a fitted effect of over 55% in size
# [3] = Cell Viability - LYMP2-011 (AID 969); further: nearly all actives have a fitted effect of over 60% in size
# Procedure, shortened: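 Cells seeded at 2500 per well rest 5 hr before compound addition, then incubate 24 hr at 37 C. CellTiter-Glo reagent is added for 30 min at room temperature before luminescence detection.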
# [4] = Cell Viability - LYMP2-015 (AID 971); further: nearly all actives have a fitted effect of over 55% in size
# Procedure, shortened: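 AC50 values reflect Hill-model fits of ATP-based luminescence (CellTiter-Glo) from a human lymphoblastoid line, 2500 cells/well, treated 24 hr at 37 C.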
# [5] = Cell Viability - LYMP2-017 (AID 972); further: series mostly up to about 92 µM; nearly all actives have a fitted effect of over 55% in size
# Procedure, shortened: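 In this qHTS format, lymphoblastoid cells in complete medium receive test compound for a day at 37 C before ATP content is quantified by luciferase luminescence. Reported AC50 figures come from standard Hill-equation curve fitting.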
# [6] = Cell Viability - LYMP2-023 (AID 975);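 further: cellular ATP measured by luciferase luminescence as viability proxy; series mostly up to about 92 µM; nearly all actives have a fitted effect of over 55% in size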
# Procedure, shortened: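 In this qHTS, ATP-based luciferase luminescence (CellTiter-Glo) is quantified in human lymphoblastoid cells after 24 hr compound treatment at 37 C; tetraoctylammonium bromide serves as positive control. Concentration-response curves are Hill-fitted to give AC50.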
# [7] = Cell Viability - LYMP2-025 (AID 976); further: series mostly up to about 92 µM
# Procedure, shortened: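 Luminescent ATP readout after 24 hr treatment of a human lymphoblastoid line (LYMP2-025, 2500 cells/well, 37 C). Reagent developed 30 min at room temperature; AC50 fitted with the Hill equation.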
# [8] = Cell Viability - LYMP2-002 (AID 977);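 further: series mostly up to about 92 µM; compound exposure lasted 24 h at 37 °C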
# Procedure, shortened: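 Human lymphoblastoid cells, 2500/well, complete medium; 5 h 37 C settle; compound 24 h 37 C; CellTiter-Glo, 30 min RT; luminescence. Decrease in ATP = cytotoxicity; AC50 via Hill equation.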
# [9] = Cell Viability - LYMP2-006 (AID 978); further: series mostly up to about 92 µM; nearly all actives have a fitted effect of over 60% in size
# Procedure, shortened: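 Cells are seeded at 2500 per well and rested 5 hr at 37 C. Compounds are added across a concentration series for 24 hr at 37 C, after which ATP is quantified by luciferase luminescence.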
# [10] = Cell Viability - LYMP2-007 (AID 979);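 further: cells exposed to compound for 24 h before reading; nearly all actives have a fitted effect of over 60% in size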
# Procedure, shortened: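 Measured via luciferase-based ATP quantitation: lymphoblastoid cells, 24 hr compound exposure at 37 C, AC50 from Hill fits.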
# [11] = Cell Viability - LYMP2-008 (AID 980); further: nearly all actives have a fitted effect of over 60% in size
# Procedure, shortened: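 Measured: ATP-dependent luminescence, proportional to viable cell number, in human lymphoblastoid cells treated 24 hr with compound in complete culture medium. Values are AC50s from Hill-equation modelling of qHTS titrations.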
# [12] = Cell Viability - LYMP2-010 (AID 981); further: nearly all actives have a fitted effect of over 55% in size
# Procedure, shortened: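 This 24 hr viability screen uses LYMP2-010 lymphoblastoid cells, quantifies ATP via luciferase luminescence, and derives AC50 from Hill fits of qHTS concentration-response data.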
# [13] = Cell Viability - LYMP2-016 (AID 984); further: nearly all actives have a fitted effect of over 55% in size
# Procedure, shortened: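 Cells were seeded at 2500 per well and rested 5 hr before a 24 hr compound exposure at 37 C. Viability was then gauged as cellular ATP by luciferase luminescence, with AC50 values fitted to the Hill equation.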
# [14] = Cell Viability - LYMP2-018 (AID 985); further: nearly all actives have a fitted effect of over 50% in size
# Procedure, shortened: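 In this qHTS viability assay, cells are treated for 24 hr and cellular ATP is quantified by luciferase-based luminescence, with tetraoctylammonium bromide as positive control.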
# [15] = Cell Viability - LYMP1-002 - Assay at 24 hr (AID 993)
# Procedure, shortened: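 Viability was judged from intracellular ATP using a luciferase read-out, following a 24-hour compound incubation at 37 C of lymphoblastoid cells seeded at 2500 per well. Concentration-response data were fitted to the Hill equation for AC50.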
# [16] = Cell Viability - LYMP1-002 - Assay at 40 hr (AID 994); further: nearly all actives have a fitted effect of over 60% in size
# Procedure, shortened: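 Concentration-dependent ATP loss after 40 hr treatment at 37 C defined toxicity; AC50 values were obtained by fitting the standard Hill equation.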
# [17] = target: Estrogen receptor (Homo sapiens) (UniProt P03372); test: qHTS assay for small molecule antagonists of estrogen receptor alpha signaling (AID 588513; active means well fitted curve in the direction sought with a large enough effect in the signal ratio, with a control signal flat, not every such curve was filed as active; the % refers to the signal ratio)
# Chain of Estrogen receptor (Homo sapiens) (P03372 whole entry, looked up): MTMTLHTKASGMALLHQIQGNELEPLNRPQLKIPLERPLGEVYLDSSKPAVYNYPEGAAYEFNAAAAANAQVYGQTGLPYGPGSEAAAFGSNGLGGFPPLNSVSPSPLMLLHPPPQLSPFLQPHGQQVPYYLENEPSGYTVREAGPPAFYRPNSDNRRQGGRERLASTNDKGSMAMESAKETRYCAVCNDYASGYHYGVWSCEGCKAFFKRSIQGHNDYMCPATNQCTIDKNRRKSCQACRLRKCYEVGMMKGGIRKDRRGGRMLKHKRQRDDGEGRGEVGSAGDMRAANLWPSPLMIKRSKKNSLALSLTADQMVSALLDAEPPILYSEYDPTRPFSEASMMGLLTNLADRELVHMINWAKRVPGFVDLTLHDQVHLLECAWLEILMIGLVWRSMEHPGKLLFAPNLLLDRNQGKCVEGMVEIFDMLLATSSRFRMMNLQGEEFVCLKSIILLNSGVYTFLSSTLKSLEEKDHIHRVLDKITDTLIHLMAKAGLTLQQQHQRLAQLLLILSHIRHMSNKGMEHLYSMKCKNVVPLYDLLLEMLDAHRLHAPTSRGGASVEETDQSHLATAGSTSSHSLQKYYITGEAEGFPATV
# Procedure, shortened: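 Fluorescence from CCF4 substrate after 2 h at room temperature gave reporter activity; cells had been exposed to compound and 0.5nM 17-beta-estradiol for 18 h at 37 C. Hill-equation fitting yielded IC50 and maximal response.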
# [18] = target: Glucocorticoid receptor (Homo sapiens) (UniProt P04150); test: qHTS assay for small molecule agonists of glucocorticoid receptor signaling (AID 588532; active means well fitted curve in the direction sought with a large enough effect in the signal ratio, with a control signal flat; the % refers to the signal ratio); conditions: HeLa MMTV-bla, beta-lactamase ratio, agonist, 18 h; stronger effect = higher value; percent of dexamethasone control, DMSO zero
# Chain of Glucocorticoid receptor (Homo sapiens) (P04150 whole entry, looked up): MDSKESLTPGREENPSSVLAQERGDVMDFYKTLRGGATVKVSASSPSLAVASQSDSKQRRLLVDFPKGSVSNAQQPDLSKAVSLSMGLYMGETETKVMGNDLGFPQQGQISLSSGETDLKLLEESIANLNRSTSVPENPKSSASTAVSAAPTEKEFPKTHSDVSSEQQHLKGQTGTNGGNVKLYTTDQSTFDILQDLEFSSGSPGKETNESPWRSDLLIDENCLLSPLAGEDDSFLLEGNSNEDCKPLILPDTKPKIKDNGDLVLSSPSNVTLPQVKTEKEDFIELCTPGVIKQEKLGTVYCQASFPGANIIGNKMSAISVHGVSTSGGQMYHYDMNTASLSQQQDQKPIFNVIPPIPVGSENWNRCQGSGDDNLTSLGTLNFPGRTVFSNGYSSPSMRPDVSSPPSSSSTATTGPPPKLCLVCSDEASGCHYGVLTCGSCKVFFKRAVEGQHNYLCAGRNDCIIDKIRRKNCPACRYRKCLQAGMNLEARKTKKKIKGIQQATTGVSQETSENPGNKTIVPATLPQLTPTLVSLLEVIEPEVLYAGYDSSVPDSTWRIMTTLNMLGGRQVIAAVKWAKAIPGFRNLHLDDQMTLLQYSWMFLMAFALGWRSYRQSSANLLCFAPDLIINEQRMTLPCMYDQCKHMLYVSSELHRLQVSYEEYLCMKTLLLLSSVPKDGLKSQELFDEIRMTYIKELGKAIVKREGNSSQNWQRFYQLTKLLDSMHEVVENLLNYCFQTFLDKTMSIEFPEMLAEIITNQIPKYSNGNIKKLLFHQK
# Procedure, shortened: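 HeLa GRE-bla reporter cells; 18 h compound exposure at 37 C; 2 h CCF4 loading at room temperature; fluorescence at 460 and 530 nm; EC50 by Hill equation.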
# [19] = target: Glucocorticoid receptor (Homo sapiens) (UniProt P04150); test: qHTS assay for small molecule antagonists of glucocorticoid receptor signaling (AID 588533; active means well fitted inhibition curve with a large enough effect in the signal ratio, with a control signal flat, not every such curve was filed as active; the % refers to the signal ratio;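 further: cells stimulated with 2 nM dexamethasone as agonist; potency means the concentration at half of the fitted maximal effect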)
# Procedure, shortened: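 Antagonist-mode qHTS: compound titrations added to GRE-bla HeLa cells, then dexamethasone 2 nM final; 18 h, 37 C. CCF4 FRET fluorescence normalized to dexamethasone and DMSO; IC50 from Hill fit.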
# [20] = target: Thyroid hormone receptor beta (Homo sapiens) (UniProt P10828); test: qHTS assay for small molecule antagonists of thyroid hormone receptor beta signaling (AID 588547; active means well fitted inhibition curve with a large enough effect in the signal ratio, with a control signal flat, not every such curve was filed as active; the % refers to the signal ratio;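 further: cells stimulated with 0.4 nM T3 agonist during compound exposure; series mostly up to about 77 µM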); conditions: TR-UAS-bla HEK293, beta-lactamase ratio, antagonist mode, 18 h
# Chain of Thyroid hormone receptor beta (Homo sapiens) (P10828 whole entry, looked up): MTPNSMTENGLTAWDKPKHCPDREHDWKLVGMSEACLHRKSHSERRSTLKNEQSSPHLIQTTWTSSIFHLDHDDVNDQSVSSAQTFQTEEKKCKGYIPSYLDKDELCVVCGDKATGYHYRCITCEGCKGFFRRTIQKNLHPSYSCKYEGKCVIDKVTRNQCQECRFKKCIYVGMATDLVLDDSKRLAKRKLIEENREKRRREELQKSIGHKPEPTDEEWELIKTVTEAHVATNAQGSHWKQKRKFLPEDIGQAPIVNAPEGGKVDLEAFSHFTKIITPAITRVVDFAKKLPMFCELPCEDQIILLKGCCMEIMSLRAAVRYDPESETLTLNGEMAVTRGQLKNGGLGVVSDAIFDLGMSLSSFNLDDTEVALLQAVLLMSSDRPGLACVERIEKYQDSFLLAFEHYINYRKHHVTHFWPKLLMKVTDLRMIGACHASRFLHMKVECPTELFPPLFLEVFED
# Procedure, shortened: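 TR-UAS-bla GripTite HEK293 cells in 2% charcoal/dextran FBS medium; compounds 0.59 nM to 92 uM with T3 at 0.4nM final, 18 h at 37 C. Beta-lactamase read by CCF4 fluorescence (460/530 nm); Hill fits gave IC50 and efficacy.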
# [21] = target: Voltage-gated inwardly rectifying potassium channel KCNH2 (Homo sapiens) (UniProt Q12809); test: qHTS Assay for Small Molecule Inhibitors of the Human hERG Channel Activity (AID 588834);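 further: top concentration of the series differs between compounds; lower thallium flux fluorescence means stronger hERG block; nearly all actives have a fitted effect of over 50% in size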
# Chain of Voltage-gated inwardly rectifying potassium channel KCNH2 (Homo sapiens) (Q12809 whole entry, looked up): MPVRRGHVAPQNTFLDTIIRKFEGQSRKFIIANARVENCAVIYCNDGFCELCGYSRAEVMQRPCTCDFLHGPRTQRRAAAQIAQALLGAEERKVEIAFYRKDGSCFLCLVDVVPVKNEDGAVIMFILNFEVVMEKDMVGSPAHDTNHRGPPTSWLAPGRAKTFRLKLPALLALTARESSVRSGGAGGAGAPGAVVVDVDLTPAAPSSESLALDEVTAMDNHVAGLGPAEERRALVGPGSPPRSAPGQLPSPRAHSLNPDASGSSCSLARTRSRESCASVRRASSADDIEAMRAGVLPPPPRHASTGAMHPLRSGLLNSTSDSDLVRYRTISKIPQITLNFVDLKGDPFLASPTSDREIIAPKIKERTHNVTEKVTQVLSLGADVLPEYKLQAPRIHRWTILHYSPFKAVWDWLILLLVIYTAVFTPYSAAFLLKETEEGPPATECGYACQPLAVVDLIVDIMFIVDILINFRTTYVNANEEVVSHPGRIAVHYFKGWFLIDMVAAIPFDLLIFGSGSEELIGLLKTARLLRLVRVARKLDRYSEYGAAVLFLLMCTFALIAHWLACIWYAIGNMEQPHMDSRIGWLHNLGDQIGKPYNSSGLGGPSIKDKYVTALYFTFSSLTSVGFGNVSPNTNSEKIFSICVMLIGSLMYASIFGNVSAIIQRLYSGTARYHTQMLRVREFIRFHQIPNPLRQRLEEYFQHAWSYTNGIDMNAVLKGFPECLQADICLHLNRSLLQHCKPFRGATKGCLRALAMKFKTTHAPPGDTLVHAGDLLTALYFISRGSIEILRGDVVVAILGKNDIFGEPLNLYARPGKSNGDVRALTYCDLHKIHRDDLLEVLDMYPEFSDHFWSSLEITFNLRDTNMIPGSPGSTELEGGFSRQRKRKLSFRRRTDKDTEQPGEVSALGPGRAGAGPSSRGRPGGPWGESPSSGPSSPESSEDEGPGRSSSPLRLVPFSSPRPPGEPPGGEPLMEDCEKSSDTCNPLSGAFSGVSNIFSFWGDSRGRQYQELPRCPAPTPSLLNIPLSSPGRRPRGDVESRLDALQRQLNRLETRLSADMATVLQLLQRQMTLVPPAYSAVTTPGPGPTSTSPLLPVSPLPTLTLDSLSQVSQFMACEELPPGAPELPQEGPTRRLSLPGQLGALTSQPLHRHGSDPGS
# Procedure, shortened: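 Step 1: BacMam hERG transduction of U2OS, 4 hrs RT. Step 2: overnight 37 °C, plate 2000 cells/well, 4 hr. Step 3: FluxOR load, compound 10 min, stimulate, read fluorescence.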
# [22] = qHTS assay for small molecule activators of the p53 signaling pathway (AID 651743; active means well fitted activation curve with a large enough effect in the signal ratio, not every such curve was filed as active; the % refers to the signal ratio; further: series mostly up to about 92 µM); conditions: HCT-116 p53RE-bla, beta-lactamase FRET ratio, 16 h; activation: stronger effect = higher value
# Procedure, shortened: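 Reporter: beta-lactamase driven by p53 response elements, stably integrated in HCT-116 cells. Cells seeded at 4,000/well, 5 h preincubation, compound (DMSO) 16 h at 37 C; B/G FRET substrate 2 h RT; fluorescence intensity read.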
# [23] = qHTS assay for small molecule activators of the nuclear factor-kappa B (NF-kB) signaling pathway (AID 651749; active means well fitted activation curve with a large enough effect in the signal ratio; the % refers to the signal ratio; further: series mostly up to about 77 µM); conditions: NF-kB-bla ME-180 cells, beta-lactamase FRET ratio, 16 h; stronger effect = higher value
# Procedure, shortened: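 NF-kB-bla ME-180 cells, 2,000/well; 23 nL compound or DMSO pinned; 16 hr, 37C/5% CO2; beta-lactamase FRET read-out.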
# [24] = qHTS assay for small molecule disruptors of the mitochondrial membrane potential - 1 hr assay (AID 651754; calls by dose curve; further: potency means the concentration at half of the fitted maximal effect; nearly all actives have a fitted effect of over 35% in size)
# Procedure, shortened: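 In this qHTS format, a 1 hr compound treatment of HepG2 cells precedes Mito-MPS staining, and membrane potential is judged from aggregate (red) against monomer (green) fluorescence intensity.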
# [25] = target: Tumor necrosis factor (Homo sapiens) (UniProt P01375); test: qHTS assay to identify small molecules that stimulate Tumor Necrosis Factor-alpha (TNF-alpha) secretion (AID 651757; active means well fitted curve in the direction sought with a large enough effect in the signal ratio; the % refers to the signal ratio)
# Chain of Tumor necrosis factor (Homo sapiens) (P01375 whole entry, looked up): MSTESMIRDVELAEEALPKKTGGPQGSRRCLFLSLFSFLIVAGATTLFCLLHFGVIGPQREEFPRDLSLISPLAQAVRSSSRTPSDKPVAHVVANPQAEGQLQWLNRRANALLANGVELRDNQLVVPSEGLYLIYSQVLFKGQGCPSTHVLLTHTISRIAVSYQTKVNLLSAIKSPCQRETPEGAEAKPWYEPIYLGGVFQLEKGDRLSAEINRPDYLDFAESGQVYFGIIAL
# Procedure, shortened: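 Using 3000 THP-1 cells per well, compounds and controls were applied for 17 hrs at 37 C. Detection followed with two labeled anti-TNF-alpha antibodies (cryptate donor, XL665 acceptor) for 3 hr at room temperature, measured by TR-FRET.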
# [26] = qHTS assay to identify small molecules that stimulate interleukin-8 (IL-8) secretion (AID 651758; active means well fitted activation curve with a large enough effect in the signal ratio; the % refers to the signal ratio)
# Procedure, shortened: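 Compounds are added to THP-1 cells (2000 per well) and left 16 hrs at 37 C. A labeled anti-IL-8 antibody pair is then added, and IL-8 secretion is measured by time-resolved FRET after 1-3 hrs at room temperature.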
# [27] = qHTS assay for environmental chemicals that activate the Aryl hydrocarbon Receptor (AhR) signaling pathway (AID 651777); conditions: 1A2-DRE human hepatoma cells, luciferase, 24 h; activation: stronger effect = higher value; further: potency means the concentration at half of the fitted maximal effect; nearly all actives have a fitted effect of over 15% in size
# Procedure, shortened: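 Stable CYP1A2 promoter/DRE-luciferase human hepatoma line treated 24 hr; One-Glo luminescence, 30 min RT.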
# [28] = target: Peroxisome proliferator-activated receptor alpha (Homo sapiens) (UniProt Q07869); test: qHTS assay for small molecule agonists of the peroxisome proliferator-activated receptor alpha (PPARalpha) signaling pathway (AID 651778); conditions: PathHunter PPARalpha complementation, chemiluminescence, 6 h; max response: stronger effect = higher value
# Chain of Peroxisome proliferator-activated receptor alpha (Homo sapiens) (Q07869 whole entry, looked up, the tested form may be a part): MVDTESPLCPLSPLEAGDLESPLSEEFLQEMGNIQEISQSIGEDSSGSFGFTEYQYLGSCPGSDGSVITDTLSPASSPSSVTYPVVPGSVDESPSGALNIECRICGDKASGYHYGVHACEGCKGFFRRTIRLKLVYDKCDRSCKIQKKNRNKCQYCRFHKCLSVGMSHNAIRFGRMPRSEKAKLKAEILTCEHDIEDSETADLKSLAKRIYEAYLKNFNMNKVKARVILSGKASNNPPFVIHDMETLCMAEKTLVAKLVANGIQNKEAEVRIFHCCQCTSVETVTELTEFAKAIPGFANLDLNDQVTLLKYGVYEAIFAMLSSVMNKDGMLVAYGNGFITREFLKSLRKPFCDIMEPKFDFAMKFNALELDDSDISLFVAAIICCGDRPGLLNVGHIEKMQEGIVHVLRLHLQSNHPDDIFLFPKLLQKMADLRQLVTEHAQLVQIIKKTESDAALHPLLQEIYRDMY
# Procedure, shortened: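 Enzyme-fragment complementation assay in which ligand-bound PPARalpha translocates and forms an active enzyme that generates chemiluminescence. Cells were plated overnight, exposed to compound for 6 hr at 37 C, and then given detection reagent for 60 min at room temperature.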
# [29] = target: Nuclear receptor ROR-gamma (Homo sapiens) (UniProt P51449); test: qHTS assay for small molecule antagonists of the retinoid-related orphan receptor gamma (ROR-gamma) signaling pathway (AID 651802)
# Chain of Nuclear receptor ROR-gamma (Homo sapiens) (P51449 whole entry, looked up): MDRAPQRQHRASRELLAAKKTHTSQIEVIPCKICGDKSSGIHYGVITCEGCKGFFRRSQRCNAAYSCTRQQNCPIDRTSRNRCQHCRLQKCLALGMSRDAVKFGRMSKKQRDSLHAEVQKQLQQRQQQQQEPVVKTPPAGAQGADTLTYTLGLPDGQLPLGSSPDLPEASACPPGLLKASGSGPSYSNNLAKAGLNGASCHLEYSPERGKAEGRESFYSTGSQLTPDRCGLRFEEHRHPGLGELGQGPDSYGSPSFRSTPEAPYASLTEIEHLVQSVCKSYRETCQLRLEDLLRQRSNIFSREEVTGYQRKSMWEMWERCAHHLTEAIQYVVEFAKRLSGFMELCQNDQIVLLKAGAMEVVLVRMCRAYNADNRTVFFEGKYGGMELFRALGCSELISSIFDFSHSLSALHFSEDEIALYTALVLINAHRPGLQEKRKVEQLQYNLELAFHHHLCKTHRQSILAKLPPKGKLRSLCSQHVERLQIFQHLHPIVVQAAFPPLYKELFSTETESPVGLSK
# Procedure, shortened: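 Doxycycline-induced reporter activity in engineered CHO cells (TET-inducible ROR, RORE-LUC) was measured by luminescence after 16hr compound exposure at 37C.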
# [30] = qHTS assay for small molecule antagonists of the retinoid-related orphan receptor gamma (ROR-gamma) signaling pathway - cell viability counter screen (AID 720652; active means well fitted curve in the direction sought with a large enough effect in the repeat runs; an effect the other way counts as inactive or inconclusive;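 further: CHO reporter cells with doxycycline-induced ROR-gamma expression; series mostly up to about 92 µM; compound exposure lasted 16 hr before ATP read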)
# Procedure, shortened: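 ATP-based viability readout in the ROR-gamma reporter CHO cells after 16 hr compound exposure under doxycycline induction.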
# [31] = qHTS assay for small molecule agonists of the antioxidant response element (ARE) signaling pathway measured by Nrf2-dependant transcriptional activity - cell viability counter screen (AID 720653; active means well fitted curve in the direction sought with a large enough effect in the repeat runs; an effect the other way counts as inactive or inconclusive); conditions: ARE-bla HepG2 viability, CellTiter-Glo ATP luminescence, 16 h; max response: stronger effect = lower value
# Procedure, shortened: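 ARE-bla HepG2 cells treated with compounds for 16 h at 37C; this counter screen measures viability as intracellular ATP by CellTiter-Glo luminescence after 30 min at room temperature.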
# [32] = qHTS assay for cell viability of HEK293 cells (AID 743288); conditions: ATP luminescence (CellTiter-Glo), 18 h; max response: stronger effect = lower value; further: nearly all actives have a fitted effect of over 50% in size
# Procedure, shortened: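 Viable-cell counts were inferred from luciferase-based ATP content in HEK293 cells seeded at 2,000/well, pre-incubated ≥5 h, then dosed with DMSO-solubilised compounds for 18 h at 37 C.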
# [33] = qHTS assay for cell viability of the p53RE-bla HCT-116 cell line (AID 743292); further: nearly all actives have a fitted effect of over 55% in size
# Procedure, shortened: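 Readout: CellTiter-Glo luminescence after 30 min RT. Treatment: compounds in DMSO, 16 h, 37 C. Cells: CellSensor p53RE-bla HCT-116, 4,000/well, preincubated 5 h.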
compound,measurement,setting,value
O=C(O)c1cc(N=Nc2ccc([N+](=O)[O-])cc2)ccc1O,Potency,[1],inactive
same,Potency,[2],inactive
same,Potency,[3],inactive
same,Potency,[4],inactive
same,Potency,[5],inactive
same,Potency,[6],inactive
same,Potency,[7],inactive
same,Potency,[8],inactive
same,Potency,[9],inactive
same,Potency,[10],inactive
same,Potency,[11],inactive
same,Potency,[12],inactive
same,Potency,[13],inactive
same,Potency,[14],inactive
same,Potency,[15],inactive
same,Potency,[16],inactive
same,outcome,[17],inactive
same,activation,[18],-18.2%
same,Potency,[19],10 µM (active)
same,activity change % (negative = inhibition),[20],12.8%
same,Potency,[21],inactive
same,activation,[22],-5.24%
same,activation,[23],-2.01%
same,Potency,[24],37.6 µM (active)
same,Potency,[25],inactive
same,Potency,[26],inactive
same,Potency,[27],4.47 µM (active)
same,max response,[28],-12.2%
same,Potency,[29],inactive
same,Potency,[30],inactive
same,max response,[31],-5.1%
same,max response,[32],6.02%
same,Potency,[33],inactive
